Laboratory results reported in PubChem BioAssay (EPA / NIEHS).
Calls of active or inactive are those of the source. The calls were made as follows: active = hit-call score of the fitted dose curve at least 0.9, where 1 is the maximum; inactive = score below 0.9.

Key:
Settings in all cases: mRNA level, 48 h; actives raise or lower the signal
CYP3A5 (gene 1577) = assay: LTEA_HepaRG_CYP3A5: Life Technologies and Expression Analysis (LTEA) Assay for CYP3A5 using HepaRG (AID 2283493)
In short: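 Differentiated HepaRG cells in serum-free induction medium were dosed 48 h with test chemicals (8-point half-log series, top 100 uM, 0.5% DMSO, duplicate). CYP3A5 mRNA measured by qRT-PCR, normalized to ACTB, GAPDH, POLR2A; bidirectional fit versus DMSO.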

[1] = read-out: Fatty Acid-Binding Protein 1 (FABP1), FABP1 (gene 2168); assay: LTEA_HepaRG_FABP1: Life Technologies and Expression Analysis (LTEA) Assay for Fatty Acid-Binding Protein 1 (FABP1) using HepaRG (AID 2283494)
In short: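 Differentiated human HepaRG cells were exposed in duplicate for 48 h in serum-free induction medium to 8-point half-log concentration series topping at 100 uM in 0.5% DMSO. FABP1 mRNA measured by TaqMan qRT-PCR, normalized to ACTB/GAPDH/POLR2A; bidirectional fit versus DMSO.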

[2] = read-out: Cytochrome P450 4A22 (Homo sapiens) (UniProt Q5TCH4); assay: LTEA_HepaRG_CYP4A22: Life Technologies and Expression Analysis (LTEA) Assay for Cytochrome P450 4A22 (CYP4A22) using HepaRG (AID 2283495)
In short: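 qRT-PCR of CYP4A22 mRNA (Fluidigm TaqMan, normalized to three housekeeping genes) after 48 h chemical exposure of HepaRG cells; 8-point half-log series, top 100 uM, 0.5% DMSO vehicle. Bidirectional curve fitting vs DMSO baseline.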

[3] = read-out: Cytochrome P450 7A1 (Homo sapiens) (UniProt P22680); assay: LTEA_HepaRG_CYP7A1: Life Technologies and Expression Analysis (LTEA) Assay for Cytochrome P450 7A1 (CYP7A1) using HepaRG (AID 2283496)
In short: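 Gene expression endpoint in human HepaRG liver cells treated for 48 h with test chemicals (up to 100 uM, 0.5% DMSO). Values come from bidirectional concentration-response fitting versus DMSO.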

[4] = read-out: Glutathione S-Transferase (GSTA2), GSTA2 (gene 2939); assay: LTEA_HepaRG_GSTA2: Life Technologies and Expression Analysis (LTEA) Assay for Glutathione S-Transferase (GSTA2) using HepaRG (AID 2283497)
In short: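 Human HepaRG cells, plated 48 h, then exposed in serum-free induction medium for 48 h to eight half-log concentrations up to 100 uM in 0.5% DMSO, duplicate. GSTA2 mRNA by qRT-PCR, normalized to ACTB/GAPDH/POLR2A; bidirectional fit versus DMSO.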

[5] = read-out: Glutamate-cysteine ligase catalytic (GCLC), GCLC (gene 2729); assay: LTEA_HepaRG_GCLC: Life Technologies and Expression Analysis (LTEA) Assay for Glutamate-cysteine ligase catalytic (GCLC) using HepaRG (AID 2283498)
In short: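 Differentiated human HepaRG cells, plated 48 h then switched to serum-free induction medium, were exposed in duplicate for 48 h to 8 half-log concentrations topping at 100 uM in 0.5% DMSO. GCLC mRNA was quantified by qRT-PCR against ACTB, GAPDH and POLR2A.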

[6] = read-out: growth arrest and DNA damage 45 (GADD45G), GADD45G (gene 10912); assay: LTEA_HepaRG_GADD45G: Life Technologies and Expression Analysis (LTEA) Assay for growth arrest and DNA damage 45 (GADD45G) using HepaRG (AID 2283499)
In short: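 Differentiated human HepaRG cells in serum-free induction medium were exposed for 48 h to 8 half-log concentrations up to 100 uM in 0.5% DMSO, in duplicate. GADD45G mRNA was measured by TaqMan qRT-PCR, normalised to ACTB, GAPDH and POLR2A, and fitted bidirectionally against DMSO.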

[7] = read-out: Glutamate-cysteine ligase regulatory (GCLM), GCLM (gene 2730); assay: LTEA_HepaRG_GCLM: Life Technologies and Expression Analysis (LTEA) Assay for Glutamate-cysteine ligase regulatory (GCLM) using HepaRG (AID 2283500)
In short: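 Differentiated human HepaRG cells exposed 48 h in serum-free induction medium to 8-point half-log concentrations (top 100 uM, 0.5% DMSO), in duplicate. GCLM mRNA quantified by qRT-PCR, normalized to ACTB, GAPDH, POLR2A; bidirectional fitting versus DMSO.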

[8] = read-out: Glutathione S-transferase M3 (GSTM3), GSTM3 (gene 2947); assay: LTEA_HepaRG_GSTM3: Life Technologies and Expression Analysis (LTEA) Assay for Glutathione S-transferase M3 (GSTM3) using HepaRG (AID 2283501)
In short: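 Differentiated HepaRG cells in serum-free induction medium were exposed in duplicate for 48 h to 8 half-log concentrations up to 100 uM in 0.5% DMSO. GSTM3 mRNA was measured by TaqMan qRT-PCR, normalized to ACTB/GAPDH/POLR2A, and fitted bidirectionally versus DMSO.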

[9] = read-out: Heat shock 70 kDa protein 1 (HSPA1A), gene 3303; assay: LTEA_HepaRG_HSPA1A: Life Technologies and Expression Analysis (LTEA) Assay for Heat shock 70 kDa protein 1 (HSPA1A) using HepaRG (AID 2283502)
In short: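 Differentiated human HepaRG cells in serum-free induction medium were exposed in duplicate for 48 h to eight concentrations (top 100 uM, half-log steps, 0.5% DMSO). HSPA1A mRNA was quantified by qRT-PCR, normalized to ACTB, GAPDH and POLR2A, and fitted bidirectionally against DMSO.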

[10] = read-out: Hypoxia-inducible factor 1-alpha (Homo sapiens) (UniProt Q16665); assay: LTEA_HepaRG_HIF1A: Life Technologies and Expression Analysis (LTEA) Assay for Hypoxia-inducible factor 1 (HIF1A) Trancription factor using HepaRG (AID 2283503)
In short: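 HepaRG, 48 h exposure, 8-pt half-log series from 100 uM, 0.5% DMSO vehicle, duplicates. Readout: HIF1A transcript by qRT-PCR (Fluidigm array), housekeeping-normalised. Bidirectional curve fit vs DMSO baseline.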

[11] = read-out: 3-Hydroxy-3-Methylglutaryl-CoA Synthase 2 (HMGCS2), HMGCS2 (gene 3158); assay: LTEA_HepaRG_HMGCS2: Life Technologies and Expression Analysis (LTEA) Assay for 3-Hydroxy-3-Methylglutaryl-CoA Synthase 2 (HMGCS2) using HepaRG (AID 2283504)
In short: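 Differentiated human HepaRG cells were exposed in duplicate for 48 h in serum-free induction medium to eight concentrations (top 100 uM, half-log steps, 0.5% DMSO). HMGCS2 mRNA was quantified by TaqMan qRT-PCR, normalised to ACTB, GAPDH and POLR2A, then fitted bidirectionally against DMSO.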

HGF (gene 3082) = assay: LTEA_HepaRG_HGF: Life Technologies and Expression Analysis (LTEA) Assay for Hepatocyte Growth Facto (HGF) using HepaRG (AID 2283505)
In short: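 Differentiated human HepaRG cells in serum-free induction medium were exposed in duplicate for 48 h to eight concentrations (top 100 uM, half-log steps, 0.5% DMSO). HGF mRNA was quantified by qRT-PCR, normalized to ACTB, GAPDH and POLR2A.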

[12] = read-out: Insulin Like Growth Factor 1 (IGF1), IGF1 (gene 3479); assay: LTEA_HepaRG_IGF1: Life Technologies and Expression Analysis (LTEA) Assay for Insulin Like Growth Factor 1 (IGF1) using HepaRG (AID 2283506)
In short: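 Differentiated human HepaRG cells were dosed for 48 h in serum-free induction medium with 0.5% DMSO, eight half-log concentrations up to 100 uM, in duplicate. IGF1 mRNA was quantified by qRT-PCR normalized to ACTB, GAPDH, POLR2A; bidirectional fitting versus DMSO.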

[13] = read-out: Intercellular Adhesion Molecule 1 (ICAM1), ICAM1 (gene 3383); assay: LTEA_HepaRG_ICAM1: Life Technologies and Expression Analysis (LTEA) Assay for Intercellular Adhesion Molecule 1 (ICAM1) using HepaRG (AID 2283507)
In short: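 Differentiated HepaRG cells in serum-free induction medium were exposed in duplicate for 48 h to eight half-log concentrations up to 100 uM in 0.5% DMSO. Transcript levels were measured by qRT-PCR normalized to ACTB, GAPDH and POLR2A; bidirectional fits relative to DMSO.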

[14] = read-out: Insulin-like growth factor-binding protein 1 (IGFBP1), IGFBP1 (gene 3484); assay: LTEA_HepaRG_IGFBP1: Life Technologies and Expression Analysis (LTEA) Assay for Insulin-like growth factor-binding protein 1 (IGFBP1) using HepaRG (AID 2283508)
In short: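 Differentiated human HepaRG cells in serum-free induction medium were exposed in duplicate for 48 h to eight concentrations, top 100 uM with half-log dilutions, in 0.5% DMSO. Transcript levels came from qRT-PCR normalised to ACTB, GAPDH and POLR2A, fitted bidirectionally against DMSO.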

[15] = read-out: Interleukin 6 (IL6), IL6 (gene 3569); assay: LTEA_HepaRG_IL6: Life Technologies and Expression Analysis (LTEA) Assay for Interleukin 6 (IL6) using HepaRG (AID 2283509)
In short: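 Differentiated human HepaRG cells, plated 48 h then switched to serum-free induction medium, were exposed in duplicate for 48 h to eight half-log concentrations up to 100 uM in 0.5% DMSO. IL6 mRNA measured by qRT-PCR, normalized to ACTB/GAPDH/POLR2A.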

[16] = read-out: Interleukin 6 Receptor (IL6R), IL6R (gene 3570); assay: LTEA_HepaRG_IL6R: Life Technologies and Expression Analysis (LTEA) Assay for Interleukin 6 Receptor (IL6R) using HepaRG (AID 2283510);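 as to AC50: TaqMan qRT-PCR signal normalized to ACTB GAPDH and POLR2A housekeeping genes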
In short: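 Differentiated human HepaRG cells, plated 48 h then switched to serum-free induction medium, were dosed in duplicate for 48 h at eight half-log concentrations up to 100 uM in 0.5% DMSO. IL6R mRNA quantified by qRT-PCR, normalized to ACTB/GAPDH/POLR2A; bidirectional fit versus DMSO.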

[17] = read-out: Potassium channel subfamily K member 1 (KCNK1), KCNK1 (gene 3775); assay: LTEA_HepaRG_KCNK1: Life Technologies and Expression Analysis (LTEA) Assay for Potassium channel subfamily K member 1 (KCNK1) using HepaRG (AID 2283511)
In short: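 Differentiated human HepaRG cells in serum-free induction medium were exposed in duplicate for 48 h to 8 half-log concentrations up to 100 uM in 0.5% DMSO. KCNK1 mRNA was measured by TaqMan qRT-PCR, normalized to ACTB, GAPDH and POLR2A, and fitted bidirectionally versus DMSO.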

[18] = read-out: Keratin 19 (KRT19), KRT19 (gene 3880); assay: LTEA_HepaRG_KRT19: Life Technologies and Expression Analysis (LTEA) Assay for Keratin 19 (KRT19) using HepaRG (AID 2283512)
In short: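 Differentiated human HepaRG cells, plated 48 h, were exposed in duplicate for 48 h in serum-free induction medium to eight half-log concentrations up to 100 uM in 0.5% DMSO. KRT19 mRNA was quantified by qRT-PCR, normalized to ACTB, GAPDH and POLR2A, and fitted bidirectionally versus DMSO.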

Measured: AC50

Chain of Hypoxia-inducible factor 1-alpha (Homo sapiens) (Q16665 whole entry, looked up): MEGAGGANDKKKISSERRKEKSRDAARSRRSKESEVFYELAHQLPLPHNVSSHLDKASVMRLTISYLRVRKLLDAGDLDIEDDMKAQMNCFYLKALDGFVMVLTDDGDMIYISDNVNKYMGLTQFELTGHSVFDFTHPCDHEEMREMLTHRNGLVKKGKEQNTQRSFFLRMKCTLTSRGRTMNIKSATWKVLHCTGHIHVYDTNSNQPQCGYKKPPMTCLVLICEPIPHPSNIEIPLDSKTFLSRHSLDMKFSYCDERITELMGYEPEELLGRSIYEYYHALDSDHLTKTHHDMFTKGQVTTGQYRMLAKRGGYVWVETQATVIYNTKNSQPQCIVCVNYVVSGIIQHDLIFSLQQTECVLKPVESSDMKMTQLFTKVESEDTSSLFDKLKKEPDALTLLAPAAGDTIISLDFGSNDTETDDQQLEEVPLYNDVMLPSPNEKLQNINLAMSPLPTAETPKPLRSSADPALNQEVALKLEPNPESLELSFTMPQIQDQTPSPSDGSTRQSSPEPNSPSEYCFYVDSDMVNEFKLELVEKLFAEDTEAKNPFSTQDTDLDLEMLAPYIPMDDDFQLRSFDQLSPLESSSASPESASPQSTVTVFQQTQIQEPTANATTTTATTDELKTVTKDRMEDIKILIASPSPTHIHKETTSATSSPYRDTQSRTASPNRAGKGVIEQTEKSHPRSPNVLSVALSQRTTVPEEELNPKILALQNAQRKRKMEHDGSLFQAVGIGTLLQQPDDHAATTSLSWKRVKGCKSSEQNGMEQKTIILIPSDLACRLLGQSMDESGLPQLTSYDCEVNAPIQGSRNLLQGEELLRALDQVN

Cc1nn(C)c(Oc2ccccc2)c1C=NOCc1ccc(C(=O)OC(C)(C)C)cc1
active: CYP3A5 (gene 1577) 9.26 µM | [1] 7.21 µM | [2] 2.91 µM | [3] 34.7 µM | [4] 30.4 µM | [6] 3.1 µM | [7] 17.6 µM | [8] 3 µM | [9] 1.57 µM | [11] 12.4 µM | HGF (gene 3082) 86.6 µM | [12] 3.22 µM | [13] 16.8 µM | [14] 9.63 µM | [15] 5.23 µM | [16] 1.28 µM | [17] 12.9 µM | [18] 2.05 µM
inactive: [5] | [10]

O=C(c1ccccc1)C1CCCCC1
inactive: all assays above
